# Data reported in the supplement of paper PMC10849652.
# Of roughly 7,900 targets only a part is listed; those with a hit were picked by preference. About 0.6% of all pairs of compound and target were hits. Values without a mark were called inactive.
# Assays:
# Experiment in all cases: log2 fold change, soluble protein after heating vs DMSO (PISA); higher = thermal stabilisation; K562 cells, 10 uM, 30 min; active = over 0.2 and 3.5 SD of the protein, either way, in both replicates (recomputed)
# [1] = compound: COC1=CC=C(C=C1)CN2C=CC3=C2C=C(C=C3)C(=O)NO
# Summary of the method: (§1)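 K562 cells at 2×10^6 cells/mL were given 10 μM compound for 30 min. Aliquots then went through 3 min of heating across 48°C-58°C, were pooled, and were extracted in PBS with 0.5% NP-40 at 4°C, and the supernatant after 21,000xg for 90 min was quantified by TMTpro 16plex LC-MS/MS with channel sums equalised. Thermal stability relative to control samples, from duplicates, is given as log2 fold change.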
# filanesib = compound: CON(C)C(=O)N1N=C(c2cc(F)ccc2F)S[C@@]1(CCCN)c1ccccc1 [filanesib]
# Summary of the method: as §1
# zotarolimus = compound: CO[C@H]1C[C@@H]2CC[C@@H](C)[C@@](O)(O2)C(=O)C(=O)N2CCCC[C@H]2C(=O)O[C@H]([C@H](C)C[C@@H]2CC[C@H](n3cnnn3)[C@H](OC)C2)CC(=O)[C@H](C)/C=C(\C)[C@@H](O)[C@@H](OC)C(=O)[C@H](C)C[C@H](C)/C=C/C=C/C=C/1C [zotarolimus]
# Summary of the method: as §1
# idasanutlin = compound: COc1cc(C(=O)O)ccc1NC(=O)[C@@H]1N[C@@H](CC(C)(C)C)[C@](C#N)(c2ccc(Cl)cc2F)[C@H]1c1cccc(Cl)c1F [idasanutlin]
# Summary of the method: as §1
# alisertib = compound: COc1cc(Nc2ncc3c(n2)-c2ccc(Cl)cc2C(c2c(F)cccc2OC)=NC3)ccc1C(=O)O [alisertib]
# Summary of the method: as §1
# [2] = compound: COc1cc2nc(-c3cc(F)ccc3O)nc(N[C@@H]3CNC[C@H]3C(C)(C)O)c2cc1OC
# Summary of the method: as §1
# gefitinib = compound: COc1cc2ncnc(Nc3ccc(F)c(Cl)c3)c2cc1OCCCN1CCOCC1 [gefitinib]
# Summary of the method: as §1
# [3] = compound: COc1cccc2cc(-c3nc([C@H]4CC[C@H](C(=O)O)CC4)n4ncnc(N)c34)[nH]c12
# Summary of the method: as §1
# lapatinib = compound: CS(=O)(=O)CCNCc1ccc(-c2ccc3ncnc(Nc4ccc(OCc5cccc(F)c5)c(Cl)c4)c3c2)o1 [lapatinib]
# Summary of the method: as §1
# pictilisib = compound: CS(=O)(=O)N1CCN(Cc2cc3nc(-c4cccc5[nH]ncc45)nc(N4CCOCC4)c3s2)CC1 [pictilisib]
# Summary of the method: as §1
# [4] = compound: CS(=O)(=O)c1ccc(-c2cnc(N)c(C(=O)Nc3ccccc3)n2)cc1
# Summary of the method: as §1
# crizotinib = compound: C[C@@H](Oc1cc(-c2cnn(C3CCNCC3)c2)cnc1N)c1c(Cl)ccc(F)c1Cl [crizotinib]
# Summary of the method: as §1
# [5] = compound: C[C@@H]1COCCN1C2=NC(=NC(=C2)C3(CC3)S(=O)(=O)C)C4=C5C=CNC5=CC=C4
# Summary of the method: as §1
# [6] = compound: C[C@H](C1=CC=C(C=C1)C(=O)NC2=C3C=CNC3=NC=C2)N
# Summary of the method: as §1
# duvelisib = compound: C[C@H](Nc1ncnc2nc[nH]c12)c1cc2cccc(Cl)c2c(=O)n1-c1ccccc1 [duvelisib]
# Summary of the method: as §1
# gandotinib = compound: Cc1cc(Nc2cc(CN3CCOCC3)c3nc(C)c(Cc4ccc(Cl)cc4F)n3n2)n[nH]1 [gandotinib]
# Summary of the method: as §1
# tozasertib = compound: Cc1cc(Nc2cc(N3CCN(C)CC3)nc(Sc3ccc(NC(=O)C4CC4)cc3)n2)n[nH]1 [tozasertib]
# Summary of the method: as §1
# [7] = compound: Cc1cc(SCc2sc(-c3ccc(C(F)(F)F)cc3)nc2C)ccc1OCC(=O)O
# Summary of the method: as §1
# doramapimod = compound: Cc1ccc(-n2nc(C(C)(C)C)cc2NC(=O)Nc2ccc(OCCN3CCOCC3)c3ccccc23)cc1 [doramapimod]
# Summary of the method: as §1
# ispinesib = compound: Cc1ccc(C(=O)N(CCCN)[C@@H](c2nc3cc(Cl)ccc3c(=O)n2Cc2ccccc2)C(C)C)cc1 [ispinesib]
# Summary of the method: as §1
# Sequence of UniProt Q12894 (Q12894 whole entry, looked up): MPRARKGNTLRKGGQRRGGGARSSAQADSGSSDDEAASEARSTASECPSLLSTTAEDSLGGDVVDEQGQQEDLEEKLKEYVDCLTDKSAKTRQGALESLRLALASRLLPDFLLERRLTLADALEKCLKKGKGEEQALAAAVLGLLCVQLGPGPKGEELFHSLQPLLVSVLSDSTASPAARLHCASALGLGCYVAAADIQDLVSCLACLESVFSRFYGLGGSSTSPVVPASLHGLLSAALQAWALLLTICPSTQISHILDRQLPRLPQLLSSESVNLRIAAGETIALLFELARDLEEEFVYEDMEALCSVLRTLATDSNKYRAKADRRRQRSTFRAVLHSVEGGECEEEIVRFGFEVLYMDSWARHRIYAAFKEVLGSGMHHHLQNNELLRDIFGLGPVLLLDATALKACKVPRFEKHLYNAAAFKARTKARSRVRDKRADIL
# Sequence of UniProt P51570 (P51570 whole entry, looked up): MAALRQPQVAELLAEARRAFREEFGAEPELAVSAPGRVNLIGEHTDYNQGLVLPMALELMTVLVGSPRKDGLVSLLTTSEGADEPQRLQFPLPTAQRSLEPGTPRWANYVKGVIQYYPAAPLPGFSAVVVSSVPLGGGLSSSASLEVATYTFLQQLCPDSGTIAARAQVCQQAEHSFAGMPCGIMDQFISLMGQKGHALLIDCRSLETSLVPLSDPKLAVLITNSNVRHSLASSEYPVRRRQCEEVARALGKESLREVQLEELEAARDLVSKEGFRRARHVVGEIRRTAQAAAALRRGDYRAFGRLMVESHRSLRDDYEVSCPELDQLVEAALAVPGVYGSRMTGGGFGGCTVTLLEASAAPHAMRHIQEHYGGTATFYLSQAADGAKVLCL
# Sequence of UniProt O43824 (O43824 whole entry, looked up): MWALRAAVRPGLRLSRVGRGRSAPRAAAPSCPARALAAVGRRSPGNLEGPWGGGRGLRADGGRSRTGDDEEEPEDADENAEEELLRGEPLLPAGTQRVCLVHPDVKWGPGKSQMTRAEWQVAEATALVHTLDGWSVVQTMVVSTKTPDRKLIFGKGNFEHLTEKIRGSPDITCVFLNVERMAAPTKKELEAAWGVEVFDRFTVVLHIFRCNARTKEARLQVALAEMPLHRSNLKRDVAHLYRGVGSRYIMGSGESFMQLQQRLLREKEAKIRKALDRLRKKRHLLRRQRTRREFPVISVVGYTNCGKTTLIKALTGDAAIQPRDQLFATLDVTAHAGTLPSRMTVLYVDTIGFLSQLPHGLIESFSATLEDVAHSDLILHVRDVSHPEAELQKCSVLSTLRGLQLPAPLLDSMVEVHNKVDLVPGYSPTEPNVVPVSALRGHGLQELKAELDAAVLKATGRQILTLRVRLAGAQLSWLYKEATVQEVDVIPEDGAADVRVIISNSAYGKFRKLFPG
# Sequence of UniProt O43524 (O43524 whole entry, looked up): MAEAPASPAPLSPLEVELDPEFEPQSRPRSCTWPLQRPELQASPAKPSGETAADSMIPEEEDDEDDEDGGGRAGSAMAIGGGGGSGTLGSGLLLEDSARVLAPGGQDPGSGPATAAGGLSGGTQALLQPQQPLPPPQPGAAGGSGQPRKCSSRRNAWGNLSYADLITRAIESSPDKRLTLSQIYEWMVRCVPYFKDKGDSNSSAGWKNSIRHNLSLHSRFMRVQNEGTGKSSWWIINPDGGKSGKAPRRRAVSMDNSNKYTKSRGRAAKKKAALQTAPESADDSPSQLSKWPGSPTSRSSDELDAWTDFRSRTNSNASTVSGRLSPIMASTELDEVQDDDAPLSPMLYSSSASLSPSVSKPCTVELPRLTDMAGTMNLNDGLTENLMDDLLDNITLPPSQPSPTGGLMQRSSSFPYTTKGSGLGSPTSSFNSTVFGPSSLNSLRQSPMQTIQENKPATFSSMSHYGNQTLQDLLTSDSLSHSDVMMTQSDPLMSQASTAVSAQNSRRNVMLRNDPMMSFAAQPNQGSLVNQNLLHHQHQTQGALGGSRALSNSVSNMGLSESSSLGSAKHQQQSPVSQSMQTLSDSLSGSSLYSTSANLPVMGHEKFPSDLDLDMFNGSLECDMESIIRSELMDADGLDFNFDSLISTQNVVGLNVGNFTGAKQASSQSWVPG
# Sequence of UniProt P0C0S5 (P0C0S5 whole entry, looked up): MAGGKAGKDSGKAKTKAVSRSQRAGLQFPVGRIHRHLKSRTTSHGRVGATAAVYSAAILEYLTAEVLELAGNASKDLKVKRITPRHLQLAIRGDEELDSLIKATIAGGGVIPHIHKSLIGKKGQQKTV
# Sequence of UniProt P37268 (P37268 whole entry, looked up): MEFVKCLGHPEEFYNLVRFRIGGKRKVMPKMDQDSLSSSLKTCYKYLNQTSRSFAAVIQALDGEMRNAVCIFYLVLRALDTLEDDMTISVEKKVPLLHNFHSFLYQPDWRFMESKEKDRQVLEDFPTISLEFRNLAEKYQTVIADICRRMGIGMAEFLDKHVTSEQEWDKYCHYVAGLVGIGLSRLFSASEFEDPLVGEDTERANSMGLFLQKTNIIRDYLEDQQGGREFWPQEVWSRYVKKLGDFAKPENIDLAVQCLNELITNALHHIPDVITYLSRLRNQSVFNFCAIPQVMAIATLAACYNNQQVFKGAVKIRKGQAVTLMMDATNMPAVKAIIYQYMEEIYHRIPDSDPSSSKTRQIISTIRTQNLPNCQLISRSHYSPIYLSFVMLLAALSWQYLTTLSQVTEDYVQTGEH
# Sequence of UniProt P49841 (P49841 whole entry, looked up): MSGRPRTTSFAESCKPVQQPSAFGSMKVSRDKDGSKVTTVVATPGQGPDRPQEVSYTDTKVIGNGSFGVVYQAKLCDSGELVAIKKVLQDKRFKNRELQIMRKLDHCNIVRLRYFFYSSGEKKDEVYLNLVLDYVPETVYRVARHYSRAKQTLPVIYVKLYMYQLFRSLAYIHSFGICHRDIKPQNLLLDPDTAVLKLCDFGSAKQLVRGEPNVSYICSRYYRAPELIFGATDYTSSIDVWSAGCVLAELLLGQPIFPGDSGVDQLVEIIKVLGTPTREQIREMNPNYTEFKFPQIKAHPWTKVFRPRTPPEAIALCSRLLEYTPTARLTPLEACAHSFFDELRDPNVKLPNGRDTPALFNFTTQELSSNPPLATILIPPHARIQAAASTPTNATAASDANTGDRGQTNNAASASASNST
# Sequence of UniProt P13807 (P13807 whole entry, looked up): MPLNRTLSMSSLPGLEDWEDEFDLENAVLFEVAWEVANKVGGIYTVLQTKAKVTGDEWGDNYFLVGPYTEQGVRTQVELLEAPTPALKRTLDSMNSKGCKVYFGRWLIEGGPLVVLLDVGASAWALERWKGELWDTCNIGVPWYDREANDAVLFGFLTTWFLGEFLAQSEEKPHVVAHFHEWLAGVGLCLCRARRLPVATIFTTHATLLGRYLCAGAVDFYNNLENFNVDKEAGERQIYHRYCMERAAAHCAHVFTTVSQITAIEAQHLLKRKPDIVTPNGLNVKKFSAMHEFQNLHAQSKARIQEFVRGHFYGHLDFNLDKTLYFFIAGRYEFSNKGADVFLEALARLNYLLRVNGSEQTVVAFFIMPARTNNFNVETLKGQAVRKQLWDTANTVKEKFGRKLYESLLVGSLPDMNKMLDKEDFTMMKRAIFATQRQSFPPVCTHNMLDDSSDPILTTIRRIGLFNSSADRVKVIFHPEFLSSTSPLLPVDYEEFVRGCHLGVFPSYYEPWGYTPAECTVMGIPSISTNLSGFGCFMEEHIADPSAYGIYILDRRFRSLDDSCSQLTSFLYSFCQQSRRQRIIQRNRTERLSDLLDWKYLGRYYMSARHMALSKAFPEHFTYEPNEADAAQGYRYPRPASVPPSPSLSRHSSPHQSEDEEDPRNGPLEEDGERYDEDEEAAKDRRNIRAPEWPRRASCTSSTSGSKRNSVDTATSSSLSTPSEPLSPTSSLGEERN
# Sequence of UniProt Q6Y7W6 (Q6Y7W6 whole entry, looked up): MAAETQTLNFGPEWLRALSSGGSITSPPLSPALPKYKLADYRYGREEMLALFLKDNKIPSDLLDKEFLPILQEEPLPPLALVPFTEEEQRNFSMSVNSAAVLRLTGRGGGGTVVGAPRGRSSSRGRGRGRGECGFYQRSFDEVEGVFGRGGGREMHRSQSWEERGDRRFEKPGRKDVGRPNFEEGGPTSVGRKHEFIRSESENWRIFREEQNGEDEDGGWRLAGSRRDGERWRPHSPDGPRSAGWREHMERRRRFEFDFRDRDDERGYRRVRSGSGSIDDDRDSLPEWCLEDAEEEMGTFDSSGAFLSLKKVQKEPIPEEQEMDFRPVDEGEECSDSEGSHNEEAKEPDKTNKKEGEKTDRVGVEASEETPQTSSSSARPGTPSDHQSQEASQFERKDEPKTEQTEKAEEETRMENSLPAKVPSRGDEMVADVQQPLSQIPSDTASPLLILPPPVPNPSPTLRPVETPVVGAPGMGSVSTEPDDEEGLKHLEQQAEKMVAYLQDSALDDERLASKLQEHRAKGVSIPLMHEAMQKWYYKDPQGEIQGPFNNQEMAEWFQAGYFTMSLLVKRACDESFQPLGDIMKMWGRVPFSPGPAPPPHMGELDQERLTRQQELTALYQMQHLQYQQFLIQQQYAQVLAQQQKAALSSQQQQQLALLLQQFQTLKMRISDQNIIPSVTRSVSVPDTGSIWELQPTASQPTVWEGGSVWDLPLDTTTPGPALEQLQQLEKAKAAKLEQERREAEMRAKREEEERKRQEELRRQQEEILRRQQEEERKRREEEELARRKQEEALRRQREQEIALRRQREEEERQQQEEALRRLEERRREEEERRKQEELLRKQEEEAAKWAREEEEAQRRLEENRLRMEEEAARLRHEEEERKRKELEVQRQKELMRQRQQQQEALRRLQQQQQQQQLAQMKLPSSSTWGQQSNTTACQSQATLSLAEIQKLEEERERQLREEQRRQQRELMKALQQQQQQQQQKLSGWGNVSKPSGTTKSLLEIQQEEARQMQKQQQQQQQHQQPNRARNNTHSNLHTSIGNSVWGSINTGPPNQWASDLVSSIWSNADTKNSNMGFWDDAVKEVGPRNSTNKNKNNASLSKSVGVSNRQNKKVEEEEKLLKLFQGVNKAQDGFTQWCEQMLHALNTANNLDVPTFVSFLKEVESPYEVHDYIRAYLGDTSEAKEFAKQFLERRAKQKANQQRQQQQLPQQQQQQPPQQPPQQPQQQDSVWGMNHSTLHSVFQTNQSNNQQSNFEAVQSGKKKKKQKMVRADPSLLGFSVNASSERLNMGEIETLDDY
Target,log2 fold change [1],log2 fold change (filanesib),log2 fold change (zotarolimus),log2 fold change (idasanutlin),log2 fold change (alisertib),log2 fold change [2],log2 fold change (gefitinib),log2 fold change [3],log2 fold change (lapatinib),log2 fold change (pictilisib),log2 fold change [4],log2 fold change (crizotinib),log2 fold change [5],log2 fold change [6],log2 fold change (duvelisib),log2 fold change (gandotinib),log2 fold change (tozasertib),log2 fold change [7],log2 fold change (doramapimod),log2 fold change (ispinesib)
GOPC (UniProt Q9HD26),-0.059,0.259,0.329,0.007,-0.026,0.668 (active),0.137,-0.146,0.15,0.08,0.218,0.293,-0.043,0.294,-0.003,0.101,0.144,0.091,0.061,0.038
GALK1 isoform 2 (UniProt P51570),-0.023,-0.201,0.012,-0.106,-0.125,-0.049,-0.005,0.036,0.147,-0.05,-0.1,-0.041,0.037,-0.088,-0.021,-0.087,-0.013,0.056,0.012,0.078
FBXO42 (UniProt Q6P3S6),-0.037,0.011,0.025,0.009,0.047,-0.054,0.036,0.07,0.063,-0.088,0.077,0.4 (active),0.127,-0.064,0.076,-0.022,0.105,0.063,0.01,-0.015
H2AZ1 (UniProt P0C0S5),0.05,0.353,-0.113,0.266,0.039,-0.046,0.121,-0.161,0,-0.09,-0.027,-0.062,-0.47,0.345,-0.09,-0.006,-0.146,-0.084,0.178,-0.147
FDFT1 (UniProt P37268),0.123,0.401 (active),0.014,0.013,0.008,-0.052,-0.01,0.042,-0.023,0,-0.009,0.105,-0.032,-0.065,0.32 (active),0.061,-0.032,0.174,0.02,0.077
IFRD2 isoform 2 (UniProt Q12894),-0.073,0.008,0.24,0,-0.278,-0.219,0.128,0.508 (active),0.037,0.336,0.352,-0.047,0.396,-0.035,0.024,0.155,-0.123,-0.059,0.052,0.089
GNB2 (UniProt P62879),-0.051,0.034,-0.006,-0.058,-0.068,0.089,0.085,-0.071,0,0.13,0.084,0.134,0.024,-0.13,0.046,-0.095,0.017,0,0.009,0.062
HNRNPUL1 (UniProt M0R247),-0.028,0.029,-0.468,0.277,–,0.117,0.1,–,-0.15,–,-0.057,0.151,–,0.722,0.673,–,-0.187,-0.374,-0.014,–
GSK3B isoform 2 (UniProt P49841),0.133,-0.034,0.013,-0.121,–,0.056,-0.041,0.022,-0.013,0.014,0.09,-0.053,-0.032,-0.143,-0.015,-0.108,-0.043,0.015,-0.013,0.059
GEMIN2 (UniProt O14893),-0.099,0.132,-0.093,0.034,-0.017,-0.045,0.032,-0.029,0.034,0.016,0.032,-0.043,0.001,0.061,-0.129,0.02,–,-0.013,0.029,-0.149
FOXO3 (UniProt O43524),0.027,-0.069,0.083,0.154,0.149,-0.067,–,-0.068,-0.106,-0.09,-0.028,-0.423 (active),-0.444,0.013,-0.354,-0.061,-0.095,0.16,0.005,-0.095
HSPA8 (UniProt E9PN89),-0.312,0.126,-0.036,0.113,0.042,0.191,0.035,0.126,-0.426,0.134,0.12,0.063,0.024,0.377,–,-0.068,-0.122,–,0,–
IFITM3 (UniProt Q01628),0.055,0.008,0.007,0.07,-0.121,-0.017,0.09,0.089,0.004,–,-0.038,-0.027,0.069,-0.085,0.22,–,-0.002,-0.094,0.038,0.07
IFI30 (UniProt P13284),0.04,0.061,0.06,0.027,-0.11,-0.133,-0.035,0.01,0.147,-0.02,0.013,-0.011,-0.083,-0.02,-0.129,0.042,0.027,0.035,-0.044,0.002
GIGYF2 (UniProt Q6Y7W6),0.005,0.008,0.016,0,-0.023,0.07,-0.043,-0.026,-0.016,-0.027,0.005,-0.084,0.083,0,0.006,-0.03,-0.012,0.114,-0.028,-0.179
GYS1 (UniProt P13807),-0.045,0.045,0.124,0.462,-0.026,-0.109,-0.006,-0.165,0.013,0.219,0.017,-0.097,-0.187,0.311,-0.147,-0.015,-0.079,0.184,0.271,-0.231
GTPBP6 (UniProt O43824),-0.105,0.049,0.061,0.018,-0.217,–,-0.146,0,–,-0.012,-0.002,0.012,0.197,-0.066,-0.002,0.003,0.087,-0.006,0.06,0.076
